# Test results: ChEMBL document CHEMBL3988442, “University of Dundee, Small-Polar-MMV Screening Library” (2021)
# The campaign covered roughly 48,000 compounds. About 13,000 (27%) showed an effect of 50% or more. The list shows a part of the results.
# Test system: Wolbachia pipientis
# Test: Anti-Wolbachia Cell-Based Screen
# Type: functional
# Parameters: scale not given: in the data most compounds retested in dose-response had high values
# Settings: 5 µM
row,SMILES,Percent Effect
1,CC(C)c1nc(CNC(=O)c2ccc(C(C)N3CCCCC3)o2)cs1 (centres undefined),4.315%
2,COCCNC(=O)c1cc2c(s1)CCN2C(=O)c1ccccc1,3.263%
3,Cn1cc(N2C(=O)C[C@@H]3[C@@H]2CCN3C(=O)c2ccco2)cn1,-4.812%
4,CCCn1ncc(C(=O)N2CCC(N3CCCCC3)CC2)c1C,-9.333%
5,Cc1nc(N2CCCN(C(=O)c3ccsc3)CC2)c2cnn(C)c2n1,93.06%
6,COc1ccccc1CN(Cc1cccnc1)Cc1c[nH]c(C)n1,-35.67%
7,COc1cccc(Nc2nc(C3CCNCC3)c3sc(C)c(C)n23)c1.Cl,130.3%
8,Cc1nn(C)c(C)c1C(C(=O)O)N1CCc2ccccc2C1 (centres undefined),39.47%
9,COC(C(=O)N1CCN(c2cccc(Cl)c2)C(=O)C1)c1ccccc1 (centres undefined),-8.872%
10,O=C(CC1CCN(CCN2CCCCC2)CC1)N1CCOCC1,-17.01%
11,CN(C)CCNC(=O)Cc1cccc(I)c1,13.6%
12,Cc1cc(C)c(CNC(=O)NCC(c2ccccc2)N(C)C)c(=O)[nH]1 (centres undefined),1.646%
13,CCc1nnsc1C(=O)NCC1CN(CC(C)C)CCO1 (centres undefined),19.89%
14,COc1cccc(OC)c1-c1ccnc2cc(CC(=O)NC3CC3)nn12,130.6%
15,O=C1NC2(Cc3ccccc31)CN(CC1CCNC1)C2 (centres undefined),109.8%
16,COc1c(CNCc2ccccc2Cn2cncn2)c(C)nn1C,-0.9882%
17,CCOc1ccc(Cl)c(C(=O)NC(C)C(N)=O)n1 (centres undefined),-12.05%
18,COCC(O)CNC(=O)Nc1c(F)cc(F)cc1-c1ccccc1 (centres undefined),147.7%
19,Cc1cn2c(n1)CCC(NC(=O)CCn1cncn1)C2 (centres undefined),-7.204%
20,Nc1ccnc(N2CCC(CCc3ccccc3)(C(=O)O)CC2)n1,-1.622%
21,Cn1cc(N)c(-c2nnc3n2CCCC3)n1,140.1%
22,Cc1nc(C)c(CN2CCOC(Cc3ccccc3Cl)C2)nc1C (centres undefined),-25.93%
23,COCCN1CCC(CNC(=O)C2(c3ccccc3)CCOCC2)C1 (centres undefined),84.82%
24,COCC(=O)N1Cc2nc3c(C)c(-c4cccs4)nn3c(O)c2C1,99.09%
25,O=C(CCC(=O)N1CCCC1c1cccs1)N1CCc2sccc2C1 (centres undefined),12.25%

row,SMILES,Percent Effect
1,Cc1nn(C)cc1-c1ccnc(N2CCSCC2)n1,-11.35%
2,CC(C)(NCC(=O)NCC(F)(F)F)c1ccc2c(c1)OCCO2,5.568%
3,CCC(C)NC(=O)c1cc(S(=O)(=O)N2CCCC2)c(C)s1 (centres undefined),99.85%
4,Cc1cn[nH]c1C1COCCN1C(=O)c1ccc2[nH]nnc2c1 (centres undefined),120.8%
5,CCOC(=O)c1coc(N2CCN(Cc3ccc(C)cc3)C(=O)C2)n1,-18.23%
6,COC(=O)CCNC(=O)c1nnn(-c2ccccc2)c1C(F)(F)F,-9.818%
7,Cn1nnnc1SCCNC(=O)CC1CCc2ccccc21 (centres undefined),1.963%
8,CN(C)CCN1CC2(CCC1=O)CCN(C(=O)c1ccn(C)n1)CC2,6.742%
9,c1csc(-c2nnc(CSCCN3CCOCC3)o2)c1,0.2217%
10,CC(C)N1[C@H](CN2CCCC2)C[C@@H]2CN(Cc3ccoc3)CC[C@@H]21.O=C(O)C(F)(F)F.O=C(O)C(F)(F)F.O=C(O)C(F)(F)F,-12.2%
11,CCCC(=O)N(CCCN1CCOCC1)c1nc2c(C)ccc(Cl)c2s1.Cl,32.82%
12,Cc1nccc(CNS(=O)(=O)N2CCCC2c2ccc(C)o2)n1 (centres undefined),-6.689%
13,Cc1ccc(CSc2nc(N)cc(NCCC(=O)N3CCCC3)n2)cc1,92.81%
14,Cc1cccc(-c2nc(CN3CCc4c(ncn4C)C3)no2)c1,5.431%
15,O=C(N[C@H]1CCCC[C@@H]1O)c1ccc2nc(-c3ccccc3)[nH]c2c1,121.7%
16,Cc1ccc(C(=O)NCCCC2(C3OCCO3)CCOCC2)cc1C,-3.842%
17,O=C(NCc1csc2ccccc12)NCC1(O)CCSC1 (centres undefined),-14.62%
18,Cc1cnn(CCNCc2nc(COc3ccc(F)cc3)no2)c1,-9.095%
19,CC(C)C(=O)N1CCCN(C(=O)NC2CCc3ccccc3C2)CC1 (centres undefined),16.47%
20,CCc1nnc(CN(C)c2nccc(CCC(F)(F)F)n2)o1,-5.519%
21,COc1ccc(F)c(-c2cc(C(=O)NC3CC3)ccn2)c1,-1.956%
22,CCn1ncc2c1C(COC)CN(c1ncc(F)cn1)C2.O=C(O)C(F)(F)F.O=C(O)C(F)(F)F (centres undefined),103.8%
23,CNC(=O)COC1COC2(CCN(c3cnccn3)CC2)C1.O=C(O)C(F)(F)F (centres undefined),11.18%
24,Cc1nc(C(=O)N(C)CC(F)(F)C(F)(F)F)c2ccccn12,6.68%
25,CC(C)CC(=O)N1CC(=O)N(Cc2ccco2)CC(O)C1 (centres undefined),81.13%

row,SMILES,Percent Effect
1,CSc1cc2c(cc1NC(=O)NCC(C)(C)C(N)=O)OCCO2,-12.99%
2,Cc1cnc(-c2nc(C3CCN(Cc4ccccc4O)CC3)no2)cn1,140.6%
3,COc1ccc(CN(C)C(=O)NC(C)c2nncn2C)cc1F (centres undefined),-30.44%
4,CC(C)(C)NC(=O)Cn1nc(C2CC2)cc(C(F)(F)F)c1=O,-6.94%
5,CC(=O)N1CCC2(CC1)C(=O)N(C)c1ccc(F)cc12,-20.1%
6,CCn1c(C2CCCN(Cc3nccn3CCOC)C2)nn(C)c1=O (centres undefined),3.298%
7,COc1ccc(CNC2CCc3ncnn3C2)cc1OCCCC#N (centres undefined),100.9%
8,Cc1cc(N2CCOC(C(F)(F)F)C2)nc(-c2ccccc2)n1 (centres undefined),4.501%
9,CNC(=O)CN1CCC(CN(C)Cc2ccncc2Cl)CC1,104.1%
10,CCN(CC)c1ncc2c(O)nc(C3CCNCC3)cc2n1,97.4%
11,Cc1n[nH]c(C)c1CCc1ccc(S(C)(=O)=O)cc1,1.11%
12,COc1ccc(F)cc1C(=O)N1C[C@H]2C[C@H](OC)C[C@H]2C1,117.3%
13,O=C(Cc1ccccc1F)N1CCCCC1c1ccn2ccnc2n1 (centres undefined),125%
14,Cc1ccc(CN2CCC3(CC2)CC(c2cccnc2)CO3)s1.O=C(O)C(F)(F)F.O=C(O)C(F)(F)F (centres undefined),-3.874%
15,O[C@@]1(CN2CCN(Cc3ccncc3)CC2)CCCN2CCCC[C@@H]21,17.3%
16,Cc1noc(C)c1CN1CCC2(CC1)CCN(C(=O)c1cscn1)C2.O=C(O)C(F)(F)F,-11.08%
17,CCC(=O)N1CCN(C(=O)c2ccc(COC)o2)[C@H]2CS(=O)(=O)C[C@H]21,2.835%
18,NCC1CN(c2nc(-c3ccccc3)nc3c2CCNCC3)CCO1 (centres undefined),2.56%
19,Nc1ccnc(CNc2cc(F)ccc2OCC2CCCO2)n1 (centres undefined),-8.979%
20,COc1ccccc1[C@@H]1CN(Cc2cnn(C)c2C)C[C@H]1C(=O)O,-12.3%
21,Cc1csc2ncc(-c3ccnc(N4CCN(C)CC4)n3)c(=O)n12,4.781%
22,Cc1nccn1[C@@H]1CC[C@@H](NC(=O)CCOc2ccccc2)[C@H]1O,125.1%
23,CCNc1cc2c(nn1)CCN(C(=O)Cc1ccc(C)s1)C2,107.9%
24,CC1(C(=O)NCCc2ccc(F)cc2)CCOCC1,104.4%
25,COCC(=O)N1CCCN(Cc2c(C)nc3ccc(Cl)cn23)CC1,-0.9556%

row,SMILES,Percent Effect
1,O=C(NC[C@H]1OC[C@@H](NCc2ccc(F)cc2)[C@@H]1O)N1CCOCC1,-11.78%
2,O=C(C1CC1)N1CC[C@H](c2nnc(Cc3c[nH]c4ccccc34)o2)C1,-9.274%
3,CNC(=O)CN1C(=O)CN(C(=O)COC)CCC(OC)c2ccccc21 (centres undefined),121.9%
4,Cc1nn(C)c(C)c1C1CCCN1Cc1nc(-c2ccco2)no1 (centres undefined),17.11%
5,CCOCc1nc(N2CCOCC2)sc1C(=O)NCCCc1ccco1,102.3%
6,CCS(=O)(=O)N1CC(=O)N(CCCc2ccccc2)CC(O)C1 (centres undefined),108.2%
7,O=S1(=O)c2ccccc2C(O)CN1CCO (centres undefined),120.8%
8,Cl.Cl.Cn1cnc2c(N3CCOCC3)nc(C3CCNCC3)cc21,-9.589%
9,CCc1c(C)nc2cc(C3CCN(Cc4ccccc4F)C3)nn2c1O (centres undefined),-15.15%
10,CC(C)C(C(=O)N1CCC2(CC1)CN(C)C(=O)O2)c1ccccc1 (centres undefined),-0.7993%
11,O=C(COCC1CC1)Nc1ccn(Cc2cccc3cccnc23)n1,-5.086%
12,Cc1n[nH]c(C2CN(Cc3csc(C4CCCC4)n3)CCO2)n1 (centres undefined),6.822%
13,CC(=O)N1CCCC(c2cccc(-n3ccnc3)n2)C1 (centres undefined),108.7%
14,CCN1CCCC(CNC(=O)C2(c3cccc(Cl)c3)CC2)C1 (centres undefined),3.483%
15,CCC(NC(=O)c1ccco1)c1ccccc1OCC(=O)N1CCCC1 (centres undefined),7.206%
16,CCn1cc(S(=O)(=O)N2CCN(S(=O)(=O)c3ccc(Br)s3)CC2)c(C)n1,110.7%
17,CCN(C(C)=O)c1nc(CN2CCCC2Cn2cncn2)cs1 (centres undefined),93.1%
18,O=C(Cn1cnnn1)N1CCCCC1Cn1cccn1 (centres undefined),-6.209%
19,CN(C(=O)CNCCn1cccn1)C1(C#N)CCCCC1,-7.323%
20,Cc1nc(CN2C[C@@H]3CN(C(=O)CC(F)(F)F)C[C@@H]3C2=O)cs1,-5.241%
21,CCc1nc(C)c(C2CC(=O)Nc3c2c(-c2cccnc2)nn3C)[nH]1 (centres undefined),10.2%
22,Cc1nn(C)c(C)c1C1COCCN1C(=O)CC(C)(C)C (centres undefined),-9.995%
23,CCc1nc(C2CCCN2c2ncc(C(F)(F)F)cc2Cl)no1 (centres undefined),16.09%
24,CCOCCNC(=O)c1ccn(S(=O)(=O)c2ccc(C)cc2)c1,-5.067%
